Measured values published in PubChem BioAssay (NCATS).
Inconclusive results are not listed. A structure can be active in one record and inactive in another. Activity calls are given as the source filed them. Unless noted, calls follow the shape of the dose curve; as a rule, active = well fitted inhibition curve with a large enough effect; inconclusive = small, poorly fitted or top-dose-only effect; inactive = no such curve, though single readings can be large or run the other way.

What follows are molecules tested against Muscarinic acetylcholine receptor M1 (Rattus norvegicus) (UniProt P08482) (assay: qHTS Assay for Antagonists of Acetylcholine Muscarinic M1 Receptor: Kinetic Measurement of Intracellular Calcium Response (AID 943; also: nearly all actives have a fitted effect of over 75% in size; also: potency is read from the fitted curve at half-maximal effect;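 as to activity change, negative = inhibition: Fluo-4 calcium signal as peak divided by basal fluorescence over 4 min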)). Conditions: M1-expressing cells, kinetic intracellular calcium fluorescence; series mostly up to 35.3 µM; activity change, negative = inhibition: at the top concentration.
Outline: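 Read-out: peak over basal Fluo-4 fluorescence, kinetic at 1 Hz for 4 min after EC80 carbachol (100 nM final). Rat M1-CHO cells, dye loaded 1 h at 37C, compound added 10 min before agonist.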

Chain of Muscarinic acetylcholine receptor M1 (Rattus norvegicus) (P08482 whole entry, looked up): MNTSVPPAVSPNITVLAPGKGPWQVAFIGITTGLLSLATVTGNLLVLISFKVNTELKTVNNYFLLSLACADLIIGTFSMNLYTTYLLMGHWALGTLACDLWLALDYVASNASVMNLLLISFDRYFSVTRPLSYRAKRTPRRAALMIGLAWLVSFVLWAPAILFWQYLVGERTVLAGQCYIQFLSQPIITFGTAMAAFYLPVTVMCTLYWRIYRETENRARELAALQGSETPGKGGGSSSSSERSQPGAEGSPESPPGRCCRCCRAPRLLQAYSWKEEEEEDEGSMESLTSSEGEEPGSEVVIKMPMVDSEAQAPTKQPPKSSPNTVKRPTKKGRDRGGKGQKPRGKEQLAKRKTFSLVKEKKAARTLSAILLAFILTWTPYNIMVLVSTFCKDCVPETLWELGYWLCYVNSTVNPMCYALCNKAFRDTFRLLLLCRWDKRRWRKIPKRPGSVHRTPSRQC

SMILES	activity change, negative = inhibition	Potency
NCCCP(=O)(O)O	-26.3% (inactive)	–
CCCn1c(=O)c2[nH]c(C3CCCC3)nc2n(CCCOC(=O)c2ccc(S(=O)(=O)F)cc2)c1=O	–	5.01 µM (active)
NC(=O)CI	-19.4% (inactive)	–
Nc1ccc(CCN2CCN(c3cccc(C(F)(F)F)c3)CC2)cc1	–	11.2 µM (active)
O=C(O)c1cc[c]([Hg][Cl])cc1	-21.4% (inactive)	–
CCCN(CCC)[C@@H]1CCc2cccc(O)c2C1	–	3.98 µM (active) and inactive
CP(=O)(O)C1=CCNCC1	-23.3% (inactive)	–
C[C@@H]1[C@@H]2Cc3ccc(O)cc3[C@@]1(C)CCN2CC1CC1	–	14.1 µM (active)
NNC(=O)c1ccc(O)cc1	-43.3% (inactive)	–
COc1ccc2c(c1)/C(=C/c1cnc[nH]1)C(=O)N2	-40.2% (inactive)	–
O=c1c2ccccc2[se]n1-c1ccccc1	-20.4% (inactive)	–
CN(N=O)c1cc(O)ccc1O	9.62% (inactive)	–

What follows are molecules tested against Muscarinic acetylcholine receptor M1 (Rattus norvegicus) (UniProt P08482) (assay: qHTS Assay for Antagonists of Acetylcholine Muscarinic M1 Receptor: Measurement of IP-One Response (AID 944; also: nearly all actives have a fitted effect of over 75% in size; also: potency is read from the fitted curve at half-maximal effect)). Conditions: CHO-M1 cells, IP-One HTRF, antagonist mode; series mostly up to 46.1 µM; activity change, negative = inhibition: at the top concentration.
Outline: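 Read-out: HTRF competition between d2-IP1 and Eu-cryptate anti-IP1 antibody, emission 620 and 665 nm. Stimulus was carbachol, EC80 (200 nM), for 30 min in M1-CHO cells (rat receptor), after 10 min compound pre-treatment.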

SMILES	activity change, negative = inhibition	Potency
CCCN(CCC)CCc1ccc(O)c(O)c1	-15.6% (inactive)	–
CN(N=O)c1ccc(O)c(O)c1	6.65% (inactive)	–
NCCc1c[nH]c2ccc(C(N)=O)cc12	-23.2% (inactive)	–
CC(=O)NBr	-15.4% (inactive)	–
N[C@@H](Cn1oc(=O)[nH]c1=O)C(=O)O	-12.5% (inactive)	–
CCCn1c(C)c(C(=O)c2ccc3ccccc3c2)c2ccccc21	-15.3% (inactive)	–
CCS(=O)(=O)Nc1cccc(C(=C2CCCCC2)c2cnc[nH]2)c1	-29.8% (inactive)	–
CC(C)NP(=O)(NC(C)C)OP(=O)(NC(C)C)NC(C)C	-20.8% (inactive)	–
CC(C)(C)c1cc(C=C(C#N)C#N)cc(C(C)(C)C)c1O	–	1.41 µM (active)
NCCc1ccc(S(=O)(=O)F)cc1	-32.3% (inactive)	–
O=C(O)c1cc[c]([Hg][Cl])cc1	-15.3% (inactive)	–
CCCN(CCC)[C@@H]1CCc2cccc(O)c2C1	–	7.08 µM (active) and inactive
c1ccc2c(c1)[I+]c1ccccc1-2	-21.5% (inactive)	–
O=[N+]([O-])c1ccc2nc(N3CCNCC3)ccc2c1	-43.8% (inactive)	–
NC(N)=NOCC[C@H](N)C(=O)O	-19.1% (inactive)	–
CP(=O)(O)C1=CCNCC1	-26% (inactive)	–
C[C@@H]1[C@@H]2Cc3ccc(O)cc3[C@@]1(C)CCN2CC1CC1	–	15.8 µM (active)
C[N+](C)(C)CCOC(=O)CBr	-28.9% (inactive)	–
O=c1c2ccccc2[se]n1-c1ccccc1	0.127% (inactive)	–
CN(N=O)c1cc(O)ccc1O	25.4% (inactive)	–

These molecules were tested against Pyruvate kinase (Leishmania mexicana) (UniProt Q27686) (assay: qHTS Validation Assay for Inhibitors of Leishmania Mexicana Pyruvate Kinase (AID 945; also: potency is read from the fitted curve at half-maximal effect;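 as to activity change, negative = inhibition: 0% = DMSO only neutral control wells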)). Conditions: purified L. mexicana pyruvate kinase, enzyme activity, E451W mutant enzyme; series mostly up to 57.5 µM; activity change, negative = inhibition: at the top concentration.
Outline: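 Compounds are tested as eight-point concentration series. Reactions contain 0.2 nM LmPYK E451W, 0.5 mM PEP, 0.1 mM ADP, 7 mM MgCl2 and 50 mM KCl at pH 7.2, run 1 h at room temperature, then read by PKLight luminescence.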

Chain of Pyruvate kinase (Leishmania mexicana) (Q27686 2-499 E452W): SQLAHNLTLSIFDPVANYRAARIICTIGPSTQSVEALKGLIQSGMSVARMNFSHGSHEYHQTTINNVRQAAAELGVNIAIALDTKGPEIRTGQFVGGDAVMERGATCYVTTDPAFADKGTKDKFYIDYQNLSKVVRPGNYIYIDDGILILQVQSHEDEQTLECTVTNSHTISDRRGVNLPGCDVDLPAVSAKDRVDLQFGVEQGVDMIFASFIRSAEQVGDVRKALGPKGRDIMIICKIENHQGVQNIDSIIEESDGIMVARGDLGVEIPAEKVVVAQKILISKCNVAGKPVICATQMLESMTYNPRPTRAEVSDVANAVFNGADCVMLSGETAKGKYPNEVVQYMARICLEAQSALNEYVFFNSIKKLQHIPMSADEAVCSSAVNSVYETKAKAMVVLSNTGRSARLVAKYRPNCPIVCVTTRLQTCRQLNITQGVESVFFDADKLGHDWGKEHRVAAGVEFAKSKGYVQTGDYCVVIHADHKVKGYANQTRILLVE

SMILES	activity change, negative = inhibition	Potency
CCCN(CCC)CCc1ccc(O)c(O)c1	-7.43% (inactive)	–
CN(N=O)c1ccc(O)c(O)c1	145% (inactive)	–
NCCCP(=O)(O)O	-7.2% (inactive)	–
C[N+]1(C)CCN(c2ccccc2)CC1	-5.49% (inactive)	–
C[C@H](N)CN1CCc2ccc(Br)cc21	4.25% (inactive)	–
CCCn1c(=O)c2[nH]c(C3CCCC3)nc2n(CCCOC(=O)c2ccc(S(=O)(=O)F)cc2)c1=O	58.2% (inactive)	–
NC(=O)CI	-6.06% (inactive)	–
NCCc1c[nH]c2ccc(C(N)=O)cc12	-2.41% (inactive)	–
CC(=O)NBr	6.07% (inactive)	–
N[C@@H](Cn1oc(=O)[nH]c1=O)C(=O)O	-6.88% (inactive)	–
NNC(N)=O	3.45% (inactive)	–
Nc1ccc(CCN2CCN(c3cccc(C(F)(F)F)c3)CC2)cc1	6.25% (inactive)	–
CCCN1CCc2cc(O)cc3c2[C@H]1Cc1ccc(O)c(O)c1-3	-7.87% (inactive)	–
CCCn1c(C)c(C(=O)c2ccc3ccccc3c2)c2ccccc21	-9.63% (inactive)	–
CCS(=O)(=O)Nc1cccc(C(=C2CCCCC2)c2cnc[nH]2)c1	7.49% (inactive)	–
Clc1ccc(N2C[C@H]3CC[C@@H](C2)N3)nn1	-2.08% (inactive)	–
CC(C)NP(=O)(NC(C)C)OP(=O)(NC(C)C)NC(C)C	6.44% (inactive)	–

SMILES	activity change, negative = inhibition	Potency
CC(C)(C)c1cc(C=C(C#N)C#N)cc(C(C)(C)C)c1O	13.1% (inactive)	–
NCCc1ccc(S(=O)(=O)F)cc1	1.19% (inactive)	–
O=C(O)c1cc[c]([Hg][Cl])cc1	–	3.98 µM (active)
CCCN(CCC)[C@@H]1CCc2cccc(O)c2C1	–	inactive
c1ccc2c(c1)[I+]c1ccccc1-2	-9.98% (inactive)	–
O=[N+]([O-])c1ccc2nc(N3CCNCC3)ccc2c1	-13.3% (inactive)	–
NC(N)=NOCC[C@H](N)C(=O)O	-0.963% (inactive)	–
CP(=O)(O)C1=CCNCC1	-4.71% (inactive)	–
C[C@@H]1[C@@H]2Cc3ccc(O)cc3[C@@]1(C)CCN2CC1CC1	-4.7% (inactive)	–
C[N+]1(C)[C@@H]2CC[C@H]1CC(OC(=O)c1c[nH]c3ccccc13)C2 (stereo partly specified)	9.95% (inactive)	–
NNC(=O)c1ccc(O)cc1	3.68% (inactive)	–
COc1ccc2c(c1)/C(=C/c1cnc[nH]1)C(=O)N2	-10.6% (inactive)	–
C[N+](C)(C)CCOC(=O)CBr	-3.96% (inactive)	–
O=c1c2ccccc2[se]n1-c1ccccc1	–	10 µM (active)
CN1CCc2cccc(Cl)c2CC1	11.7% (inactive)	–
CN(N=O)c1cc(O)ccc1O	104% (inactive)	–

These molecules were tested against Pyruvate kinase PKM (Homo sapiens) (UniProt P14618) (assay: qHTS Assay for Activators of Human Muscle Pyruvate Kinase (AID 954; active = well fitted curve in the direction sought with a large enough effect, not every such curve was filed as active;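 also: 0% = uninhibited enzyme and -100% = no enzyme or full thiadiazolimine inhibition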)). Conditions: purified human muscle pyruvate kinase, luciferase-coupled luminescence, 1 h; series mostly up to 57.5 µM; activity change, negative = inhibition: at the top concentration.
Outline: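 Compound pinned into substrate mix (0.5 mM PEP, 0.1 mM ADP), then 0.1 nM PKM2 added; 1 h, RT. Stop/detection luciferase reagent added, luminescence read. Normalized to no-inhibition and no-enzyme or reference-inhibitor controls.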

Chain of Pyruvate kinase PKM (Homo sapiens) (P14618 whole entry, looked up): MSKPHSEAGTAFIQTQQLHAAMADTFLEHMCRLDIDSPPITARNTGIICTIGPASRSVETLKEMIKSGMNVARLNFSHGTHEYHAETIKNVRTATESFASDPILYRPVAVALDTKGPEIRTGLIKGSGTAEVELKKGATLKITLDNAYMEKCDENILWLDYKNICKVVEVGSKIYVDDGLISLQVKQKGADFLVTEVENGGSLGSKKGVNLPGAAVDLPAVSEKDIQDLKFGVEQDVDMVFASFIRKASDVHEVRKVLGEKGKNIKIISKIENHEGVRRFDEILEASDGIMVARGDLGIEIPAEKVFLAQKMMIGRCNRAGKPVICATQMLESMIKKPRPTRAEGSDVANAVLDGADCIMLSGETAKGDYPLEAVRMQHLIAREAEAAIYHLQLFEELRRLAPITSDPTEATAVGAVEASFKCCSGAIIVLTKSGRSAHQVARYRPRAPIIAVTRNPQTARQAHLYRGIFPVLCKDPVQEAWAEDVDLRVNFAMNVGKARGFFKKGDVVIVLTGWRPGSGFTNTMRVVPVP

SMILES	activity change, negative = inhibition	outcome
CCCN(CCC)CCc1ccc(O)c(O)c1	-1.15% (inactive)	–
NCCCP(=O)(O)O	16.5% (inactive)	–
C[N+]1(C)CCN(c2ccccc2)CC1	-10.7% (inactive)	–
C[C@H](N)CN1CCc2ccc(Br)cc21	-8.72% (inactive)	–
CCCn1c(=O)c2[nH]c(C3CCCC3)nc2n(CCCOC(=O)c2ccc(S(=O)(=O)F)cc2)c1=O	4.12% (inactive)	–
NC(=O)CI	-22.5% (inactive)	–
NCCc1c[nH]c2ccc(C(N)=O)cc12	-30.2% (inactive)	–
CC(=O)NBr	-1.59% (inactive)	–
N[C@@H](Cn1oc(=O)[nH]c1=O)C(=O)O	-0.278% (inactive)	–
NNC(N)=O	-13.2% (inactive)	–
Nc1ccc(CCN2CCN(c3cccc(C(F)(F)F)c3)CC2)cc1	-6.06% (inactive)	–
CCCN1CCc2cc(O)cc3c2[C@H]1Cc1ccc(O)c(O)c1-3	22.4% (inactive)	–
CCCn1c(C)c(C(=O)c2ccc3ccccc3c2)c2ccccc21	1.75% (inactive)	–
CCS(=O)(=O)Nc1cccc(C(=C2CCCCC2)c2cnc[nH]2)c1	-3.24% (inactive)	–
Clc1ccc(N2C[C@H]3CC[C@@H](C2)N3)nn1	-8.96% (inactive)	–
CC(C)NP(=O)(NC(C)C)OP(=O)(NC(C)C)NC(C)C	-19.7% (inactive)	–

SMILES	activity change, negative = inhibition	outcome
CC(C)(C)c1cc(C=C(C#N)C#N)cc(C(C)(C)C)c1O	-27.7% (inactive)	–
NCCc1ccc(S(=O)(=O)F)cc1	-12.5% (inactive)	–
O=C(O)c1cc[c]([Hg][Cl])cc1	-95% (inactive)	–
CCCN(CCC)[C@@H]1CCc2cccc(O)c2C1	–	inactive
c1ccc2c(c1)[I+]c1ccccc1-2	-19.4% (inactive)	–
O=[N+]([O-])c1ccc2nc(N3CCNCC3)ccc2c1	-15.9% (inactive)	–
NC(N)=NOCC[C@H](N)C(=O)O	0.653% (inactive)	–
CP(=O)(O)C1=CCNCC1	-15.5% (inactive)	–
C[C@@H]1[C@@H]2Cc3ccc(O)cc3[C@@]1(C)CCN2CC1CC1	-12% (inactive)	–
C[N+]1(C)[C@@H]2CC[C@H]1CC(OC(=O)c1c[nH]c3ccccc13)C2 (stereo partly specified)	20.9% (inactive)	–
NNC(=O)c1ccc(O)cc1	-19.7% (inactive)	–
COc1ccc2c(c1)/C(=C/c1cnc[nH]1)C(=O)N2	-28.4% (inactive)	–
C[N+](C)(C)CCOC(=O)CBr	14.6% (inactive)	–
O=c1c2ccccc2[se]n1-c1ccccc1	-101% (inactive)	–
CN1CCc2cccc(Cl)c2CC1	-11.9% (inactive)	–
